The source of these data is PubChem BioAssay.

As a reminder, the inhibition is the drop in the measured response relative to a control, in per cent.

Where “and” joins values, the source holds several entries; their conditions need not be identical. Identical values can stand only once. Calls of active or inactive are those of the source.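 The calls were made as follows, unless noted: active = inhibition at or above 50% relative to wild type and mutant plate controls; inactive = inhibition below 50%.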

The nature of assay [1]: inhibitors of TNFa-induced NFkB p65 translocation, primary screen, imaging, HUVEC, MLSMR starter and 10KST1 sets (AID 438;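 active = inhibition above 20% together with a positive visual image hit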;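 also: compound added about 3h40 before a 20 min TNFalpha stimulation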;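 as to inhibition: signal is the nuclear over cytoplasmic p65 intensity ratio per well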). To be noted: HUVEC TNFa-induced p65 nuclear translocation; cell count: measured here: nuclei count (cytotoxicity indicator), at 2.08 µM; inhibition: at 2 µM, stronger effect = higher value, 0% TNFa-plus-vehicle, 100% no-TNFa wells.
The nature of assay [2]: reduction of polyQ htt aggregates in cells – imaging, exon1htt(103Q)mCFP cells, high-content imaging, primary screen (AID 483;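 active = visual image review flags a hit and inhibition of aggregation exceeds 20%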;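 also: compound exposure lasted 3 days before fixation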;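 as to nuclei count: percent of the per-plate median nuclei count of sample wells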). To be noted: exon1htt(103Q)mCFP cell line, aggregate imaging, at 2 µM; inhibition of aggregation: stronger effect = higher value; nuclei count: measured here: cell count, toxicity.
Assay [3] is described as follows: endothelial E-selectin expression blockers – imaging, HUVEC, immunofluorescence, MLSMR starter and 10KST1 sets, primary screen (AID 487;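 active = visually confirmed hit in the image check and inhibition above 20%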;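 as to inhibition: signal is fraction of cell area covered by stained E-selectin grains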;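 as to nuclei count: 100% = median nuclei count of all wells on the same plate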). To be noted: HUVEC TNFalpha-induced E-selectin immunofluorescence imaging, at 2 µM; inhibition: stronger effect = higher value; nuclei count: measured here: cell number, toxicity.
Assay [4] is described as follows: Primary imaging screen for DUSP6 inhibitors that restore phospho-Erk in transfected HeLa cells, chemical complementation (AID 609;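 active = compounds giving at least 50% inhibition in the cell-based MKP-3 phosphatase rescue imaging test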;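 as to inhibition: phospho-Erk level distribution per well compared with pooled transfected vehicle control wells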). To be noted: HeLa MKP-3 transfected, phospho-Erk imaging KS statistic, at 10 µM, cells stimulated with TPA for 15 min.
Assay [5] addresses Dual specificity protein phosphatase 6 (Homo sapiens) (UniProt Q16828). Described as above. Particulars: HeLa MKP-3 transfected, phospho-Erk imaging KS statistic; at 10 µM; stronger effect = higher value; cells stimulated with TPA for 15 min.
The target in assay [6] is Voltage-gated potassium channel subunit beta-2 (Rattus norvegicus) (UniProt P62483). Briefly: inhibitors of rat Kvbeta2 reductase activity – biochemical, NADPH fluorescence, primary screen (AID 622;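 active = fluorescence slope higher than the sample average by over 3 SD, cut at about -0.22 in these data, passing the limit was not always enough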;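 also: slope of raw intensity against log time taken from 70 to 1610 s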). To be noted: recombinant KvBeta, 4-cyanobenzaldehyde reduction, at 10 µM, stronger effect = higher value.
Sequence of Voltage-gated potassium channel subunit beta-2 (Rattus norvegicus) (P62483 whole entry, looked up): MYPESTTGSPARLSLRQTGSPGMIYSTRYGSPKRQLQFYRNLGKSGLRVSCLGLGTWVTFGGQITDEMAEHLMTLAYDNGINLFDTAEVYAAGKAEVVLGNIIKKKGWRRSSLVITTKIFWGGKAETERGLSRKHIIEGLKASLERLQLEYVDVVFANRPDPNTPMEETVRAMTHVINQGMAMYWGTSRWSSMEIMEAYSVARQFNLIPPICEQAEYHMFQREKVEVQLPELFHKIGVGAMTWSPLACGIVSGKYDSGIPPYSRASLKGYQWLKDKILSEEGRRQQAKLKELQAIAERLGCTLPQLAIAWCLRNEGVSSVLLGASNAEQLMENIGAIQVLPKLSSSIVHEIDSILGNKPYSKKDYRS
Assay [7] has the same target. The assay can be described thus: enhancers of rat Kvbeta2 NADPH turnover – biochemical, NADPH fluorescence, primary screen (AID 623;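 active = NADPH fluorescence slope more negative than the mean of all samples by about 3 SD, 99.7% confidence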;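 also: fluorescence intensity change per second fitted from 20 to 320 s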). To be noted: Recombinant KvBeta, NADPH fluorescence decrease slope, 10 min; at 10 µM; stronger effect = lower value.
Assay [8] has as its target Alpha-2C adrenergic receptor (Homo sapiens) (UniProt P18825). Briefly: compounds altering alpha2C-coupled GIRK flux – cell-based, HEK293 alpha2C/GIRK1/2, thallium flux, primary screen (AID 624;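 active = fluorescence slope after compound addition differing from the mean of all screened samples at 99.7% confidence, in either direction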;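 also: slope of fluorescence ratio to pre-addition baseline per second over 15 to 24 s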). Particulars: thallium flux BTC fluorescence, at 10 µM, actives lie on both sides.
A short description of assay [9]: inhibitors of larval lipid processing in zebrafish, primary screen, whole organism, PED6 fluorescence, gall bladder and intestine (AID 686;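 active = a full or partial loss of lipid-probe fluorescence in the fish gall bladder, intestine or both, judged by eye; inactive = no fluorescence loss, or compound toxic to the fish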;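 also: larvae 5 to 7 days old with five fish per well; signal comes from phospholipase A2 cleavage of quenched PED6 carried via bile; overnight exposure to compound and PED6 before scoring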). Particulars: Zebrafish larvae PED6 lipid processing, fluorescence scoring; screened at 20 µM (by protocol).
Assay [10] is described as follows: loss of swimming-algae plug formation – whole organism, Chlamydomonas reinhardtii, WT vs cilia-less mutant, absorbance, 96-well, primary screen (AID 463189).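 Also: 0% = wild type cc124 cells in DMSO and 100% = ciliumless bld1 mutant cells.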 Particulars: Chlamydomonas reinhardtii gravitaxis, OD600 absorbance, 2 days; at 10 µM; stronger effect = higher value.
Assay [11] is described as follows: blockers of RIG-like receptor reporter activation – cell-based, Sendai virus stimulus, luciferase, 10K MLSCN set, TLR/RLR signaling modifier project, primary screen (AID 602276;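 active = inhibition at or above 50% at 10 µM; inactive = inhibition below 50%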;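 also: firefly luciferase from ISG56 promoter only with Renilla not read in this screen; 0% = Sendai virus plus DMSO and 100% = medium plus DMSO without virus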). To be noted: HEK293 RL24 IRF3 luciferase reporter, at 10 µM, stronger effect = higher value. A general note: In a reporter assay the amount or activity of a reporter protein is the signal.
Assay [12] is described as follows: TLR3 IRF3 reporter activation blockers – cell-based, poly I:C stimulus, luciferase, 10K MLSCN set, primary screen (AID 602277;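 active = inhibition of the reporter signal at or above 50%; inactive = inhibition below 50%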). Particulars: HEK293-TLR3 RL24 IRF3 luciferase reporter, at 10 µM, stronger effect = higher value.
Setting [13] is: measured here: cell density z-score.
[14] abbreviates: measured here: nuclear c-Myc green intensity z-score.
Setting [15] is: measured here: nuclear pErk red intensity z-score, stronger effect = higher value.

Sequence of Dual specificity protein phosphatase 6 (Homo sapiens) (Q16828 whole entry, looked up): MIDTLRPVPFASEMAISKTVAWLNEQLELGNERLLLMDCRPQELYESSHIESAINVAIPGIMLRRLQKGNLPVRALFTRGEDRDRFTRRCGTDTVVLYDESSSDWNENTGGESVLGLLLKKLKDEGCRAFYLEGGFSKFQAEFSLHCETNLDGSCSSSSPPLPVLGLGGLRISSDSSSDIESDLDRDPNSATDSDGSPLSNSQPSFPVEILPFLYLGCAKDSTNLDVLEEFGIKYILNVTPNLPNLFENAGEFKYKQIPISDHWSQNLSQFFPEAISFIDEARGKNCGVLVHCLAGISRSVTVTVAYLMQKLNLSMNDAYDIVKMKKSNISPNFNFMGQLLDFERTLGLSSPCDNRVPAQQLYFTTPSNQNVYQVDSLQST
Sequence of Alpha-2C adrenergic receptor (Homo sapiens) (P18825 whole entry, looked up): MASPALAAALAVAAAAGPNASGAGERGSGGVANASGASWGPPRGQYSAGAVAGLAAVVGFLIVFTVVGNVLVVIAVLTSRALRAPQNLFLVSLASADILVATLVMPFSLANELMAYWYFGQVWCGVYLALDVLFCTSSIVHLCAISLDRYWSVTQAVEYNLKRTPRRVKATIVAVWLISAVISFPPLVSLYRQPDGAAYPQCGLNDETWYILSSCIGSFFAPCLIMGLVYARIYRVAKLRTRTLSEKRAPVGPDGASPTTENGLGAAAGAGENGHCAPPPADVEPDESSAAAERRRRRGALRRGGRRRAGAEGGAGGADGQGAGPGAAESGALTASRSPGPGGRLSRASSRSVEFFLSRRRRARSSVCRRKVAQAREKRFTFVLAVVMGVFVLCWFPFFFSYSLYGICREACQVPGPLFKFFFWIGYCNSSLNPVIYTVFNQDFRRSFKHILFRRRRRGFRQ

Consider `Cc1[nH]c2ccc(F)cc2c(=O)c1SC(F)(F)C(F)C(F)(F)F` (stereo not given), for which the cell count in assay [1] is 491. Also, the inhibition in assay [1] is -1.1% (inactive); in assay [3], -48.3% (inactive); in assay [5], 2.46% (inactive); in assay [10], -4.7% (inactive); in assay [11], 14.5% (inactive); in assay [12], 20.3% (inactive). Besides, in assay [2], the inhibition of aggregation is 4% (inactive). Moreover, the nuclei count in assay [2] was determined as 77.7%; in assay [3], 123%. Also, the figures for the z-score in assay [4] (setting [13]), in assay [4] (setting [14]) and in assay [4] (setting [15]) were -0.588, 0.342 and -0.414, respectively. Also, the fluorescence slope in assay [6] was -0.42 (inactive). For the same compound, in assay [7], the NADPH fluorescence slope was -3.8e-05 (inactive). Moreover, the slope in assay [8] is 0.0059 (inactive). In addition, in assay [9], the outcome was inactive.
For `COc1ccc2nc(S(=O)Cc3ncc(C)c(OC)c3C)[nH]c2c1` (stereo not given), the cell count in assay [1] was determined as 542. The inhibition in [1] is 1.6% (inactive); in assay [3] it was -24.2% (inactive); in assay [5], 25.7% (inactive); in assay [10], 27% (inactive); in [11], -9.53% (inactive); in assay [12] it was -10.5% (inactive). Further, the inhibition of aggregation in assay [2] is 2.2% (inactive). Further, the nuclei count worked out at 97.5% in [2] and 108% in assay [3]. Moreover, the results for the z-score in [4] (setting [13]), in [4] (setting [14]) and in assay [4] (setting [15]) were 0.164, 1.22 and -0.909, respectively. Also, the fluorescence slope in [6] is -0.449 (inactive). For the same compound, the NADPH fluorescence slope in assay [7] was -7.2e-06 (inactive). The slope in assay [8] was 0.00367 (inactive). For the same compound, the result in assay [9] was inactive.
In the case of `COc1cc([C@@H]2c3cc4c(cc3[C@H](O)[C@H]3COC(=O)[C@H]23)OCO4)cc(OC)c1OC`, the cell count in [1] came to 436. In addition, the inhibition was 21.5% (active) in assay [1]; -226% (inactive) in assay [3]; -6.41% (inactive) in assay [5]; 0.865% (inactive) in [10]; 33.7% (inactive) in [11]; 81.6% (active) in [12]. Further, the inhibition of aggregation in [2] is -118% (inactive). Moreover, the nuclei count in [2] was 1.5%; in assay [3] it was 86.2%. Besides, the z-score in assay [4] (setting [13]) was 0.542; in assay [4] (setting [14]), -0.666; in [4] (setting [15]) it was -0.822. For the same compound, in assay [6], the fluorescence slope was -0.472 (inactive). Also, in assay [7], the NADPH fluorescence slope is -0.000104 (inactive). In addition, the slope in assay [8] was 0.00519 (inactive). Further, the call in assay [9] was inactive.
With `COc1ccc2c(c1OC)C(=O)O[C@@H]2[C@H]1c2c(cc3c(c2OC)OCO3)CCN1C`, the cell count in assay [1] came to 567. In addition, the inhibition was 1.8% (inactive) in assay [1]; -22.4% (inactive) in assay [3]; 23.4% (inactive) in [5]; -5.91% (inactive) and 3.65% (inactive) in [10]; 0.328% (inactive) in [11]; 32.2% (inactive) in assay [12]. Further, the inhibition of aggregation in assay [2] was 0.2% (inactive). For the same compound, the nuclei count turned out to be 97.2% in assay [2] and 112% in [3]. Further, the z-score is 0.15 in assay [4] (setting [13]), -0.163 in assay [4] (setting [14]) and -0.0552 in assay [4] (setting [15]). In addition, in assay [6], the fluorescence slope is -0.46 (inactive). The NADPH fluorescence slope in assay [7] was -6.4e-05 (inactive). For the same compound, the slope in assay [8] was 0.00541 (inactive). Further, the result in [9] was inactive.
With `Cc1cccc(N2C(=O)CC(N3CCN(Cc4ccc(Cl)cc4)CC3)C2=O)c1` (stereo not given), the cell count in assay [1] was determined as 544. The inhibition was -6.1% (inactive) in assay [1]; -107% (inactive) in assay [3]; 3.56% (inactive) in [5]; -12.9% (inactive) in [10]; 16.4% (inactive) in [11]; 18% (inactive) in [12]. Also, the inhibition of aggregation in assay [2] is 17.3% (inactive). Also, the nuclei count in assay [2] is 110%; in assay [3], 132%. The z-score in assay [4] (setting [13]) is 1.1; in assay [4] (setting [14]), -1.84; in [4] (setting [15]), -0.334. Besides, in assay [6], the fluorescence slope is -0.551 (inactive). Further, the NADPH fluorescence slope in assay [7] was -3.6e-05 (inactive). Also, in assay [8], the slope was 0.00524 (inactive). Also, the call in [9] was inactive.
